Experimental data published in ChEMBL document CHEMBL3988442, “University of Dundee, Small-Polar-MMV Screening Library” (2021).
For some assays here: Entries with a potency or affinity are not part of this list.

Assays:
Set-up in all cases: scale not given: direction of the effect not stated beside the values
[1] = target: Protein translocase subunit SecA (Escherichia coli (strain K12)) (UniProt P10408); test: Assay to Identify E. coli SecA ATPase Inhibitors; format: functional; conditions: 30 µM
Sequence of Protein translocase subunit SecA (Escherichia coli (strain K12)) (P10408 whole entry): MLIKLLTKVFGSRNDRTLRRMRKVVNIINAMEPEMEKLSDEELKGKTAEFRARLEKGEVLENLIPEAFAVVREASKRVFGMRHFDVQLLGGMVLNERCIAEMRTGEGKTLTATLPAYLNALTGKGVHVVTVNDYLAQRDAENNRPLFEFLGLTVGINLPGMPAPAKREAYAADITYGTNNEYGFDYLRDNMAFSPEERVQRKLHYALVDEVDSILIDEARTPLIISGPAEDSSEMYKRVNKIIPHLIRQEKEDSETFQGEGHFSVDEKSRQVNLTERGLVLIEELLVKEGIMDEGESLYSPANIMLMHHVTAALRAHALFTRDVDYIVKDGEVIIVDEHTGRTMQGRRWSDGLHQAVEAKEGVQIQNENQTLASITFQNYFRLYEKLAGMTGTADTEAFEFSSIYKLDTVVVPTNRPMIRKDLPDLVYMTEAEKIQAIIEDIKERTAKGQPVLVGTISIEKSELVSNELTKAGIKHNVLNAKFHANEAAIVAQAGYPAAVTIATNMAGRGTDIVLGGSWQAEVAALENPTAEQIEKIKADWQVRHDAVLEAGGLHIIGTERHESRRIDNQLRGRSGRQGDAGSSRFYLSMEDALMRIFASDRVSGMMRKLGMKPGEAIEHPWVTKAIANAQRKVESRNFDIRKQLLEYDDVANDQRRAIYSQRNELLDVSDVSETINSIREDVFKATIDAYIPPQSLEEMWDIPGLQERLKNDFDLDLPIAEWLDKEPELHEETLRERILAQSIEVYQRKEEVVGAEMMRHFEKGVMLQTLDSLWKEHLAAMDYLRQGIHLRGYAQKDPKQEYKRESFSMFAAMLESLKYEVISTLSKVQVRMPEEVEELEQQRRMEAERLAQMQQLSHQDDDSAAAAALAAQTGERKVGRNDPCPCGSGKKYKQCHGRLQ

[2] = target: T1, Ubiquitin-activating enzyme e1, putative (Leishmania donovani (strain BPK282A1)) (UniProt E9BSI1); test: Leishmania donovani Ubiquitin Activating Enzyme (LdE1); format: functional; conditions: 30 µM
T1 sequence (whole entry): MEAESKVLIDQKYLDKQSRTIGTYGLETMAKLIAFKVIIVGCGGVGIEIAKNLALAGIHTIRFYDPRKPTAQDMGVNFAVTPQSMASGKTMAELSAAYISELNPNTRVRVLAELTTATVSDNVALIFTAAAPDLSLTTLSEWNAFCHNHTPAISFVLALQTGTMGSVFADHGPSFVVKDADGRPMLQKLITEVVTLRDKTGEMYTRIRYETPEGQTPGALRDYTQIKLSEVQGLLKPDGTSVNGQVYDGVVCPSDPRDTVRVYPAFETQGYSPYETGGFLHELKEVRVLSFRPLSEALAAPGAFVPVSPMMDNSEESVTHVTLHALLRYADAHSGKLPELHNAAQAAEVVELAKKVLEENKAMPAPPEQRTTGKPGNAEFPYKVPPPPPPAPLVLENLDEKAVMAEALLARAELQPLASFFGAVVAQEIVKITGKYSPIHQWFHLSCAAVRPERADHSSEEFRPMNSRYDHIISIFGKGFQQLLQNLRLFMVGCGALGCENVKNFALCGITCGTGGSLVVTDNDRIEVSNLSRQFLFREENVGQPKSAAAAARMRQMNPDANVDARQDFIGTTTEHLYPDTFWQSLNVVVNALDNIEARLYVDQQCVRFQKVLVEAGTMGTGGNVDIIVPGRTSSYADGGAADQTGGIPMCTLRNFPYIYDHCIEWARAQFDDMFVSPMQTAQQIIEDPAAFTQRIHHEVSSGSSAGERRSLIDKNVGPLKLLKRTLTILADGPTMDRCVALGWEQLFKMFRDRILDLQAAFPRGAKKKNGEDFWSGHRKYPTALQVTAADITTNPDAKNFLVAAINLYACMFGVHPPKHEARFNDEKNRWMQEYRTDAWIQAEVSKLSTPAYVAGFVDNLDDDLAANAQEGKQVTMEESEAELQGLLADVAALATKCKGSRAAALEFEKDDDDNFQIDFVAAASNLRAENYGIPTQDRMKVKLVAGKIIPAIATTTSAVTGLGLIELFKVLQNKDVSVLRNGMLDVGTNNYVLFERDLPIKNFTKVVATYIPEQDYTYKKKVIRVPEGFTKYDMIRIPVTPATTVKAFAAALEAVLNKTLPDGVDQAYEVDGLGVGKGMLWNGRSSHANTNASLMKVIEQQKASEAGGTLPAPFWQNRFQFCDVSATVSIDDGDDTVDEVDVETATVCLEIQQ

[3] = target: AMP-activated protein kinase, AMPK (Homo sapiens) (UniProt P54646+O43741+P54619+Q9UGJ0+Q9Y478+Q13131+Q9UGI9); test: AMP-dependent Kinase enzyme assay. An in vitro enzyme assay that detects ADP turnover that is directly proportional to AMPK activity. This uses naive AMPK that is activated during the assay with MK-8722; format: functional; conditions: 30 µM
[4] = target: Sialic acid-binding Ig-like lectin 9 (Homo sapiens) (UniProt Q9Y336); test: Hs-Siglec9 ALPHAscreen SOP 20170721; conditions: 10 µM
Sequence of Sialic acid-binding Ig-like lectin 9 (Homo sapiens) (Q9Y336 whole entry): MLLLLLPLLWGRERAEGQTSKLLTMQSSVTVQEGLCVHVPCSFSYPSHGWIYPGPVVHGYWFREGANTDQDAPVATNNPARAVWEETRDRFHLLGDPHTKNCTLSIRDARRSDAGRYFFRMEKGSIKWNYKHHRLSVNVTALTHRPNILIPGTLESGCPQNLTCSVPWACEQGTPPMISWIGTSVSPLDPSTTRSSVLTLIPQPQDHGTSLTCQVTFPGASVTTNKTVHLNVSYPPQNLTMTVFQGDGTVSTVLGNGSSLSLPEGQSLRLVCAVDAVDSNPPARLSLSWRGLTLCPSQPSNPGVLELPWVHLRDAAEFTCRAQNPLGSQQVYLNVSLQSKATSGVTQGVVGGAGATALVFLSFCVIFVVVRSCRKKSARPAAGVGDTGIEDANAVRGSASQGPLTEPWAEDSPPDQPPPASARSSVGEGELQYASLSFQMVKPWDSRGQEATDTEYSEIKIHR

Trypanosoma cruzi = test: Trypanosoma cruzi phosphomannomutase and mannose-1-phosphate guanylyltransferase assay; format: functional; conditions: 10 µM
[5] = target: T2, Arginase-2, mitochondrial (Homo sapiens) (UniProt P78540); test: in vitro enzyme assay to detect the production of urea directly proportional to the activity of Arginase II; format: functional; conditions: 33.3 µM; note: in the data most compounds retested in dose-response had high values
T2 sequence (whole entry): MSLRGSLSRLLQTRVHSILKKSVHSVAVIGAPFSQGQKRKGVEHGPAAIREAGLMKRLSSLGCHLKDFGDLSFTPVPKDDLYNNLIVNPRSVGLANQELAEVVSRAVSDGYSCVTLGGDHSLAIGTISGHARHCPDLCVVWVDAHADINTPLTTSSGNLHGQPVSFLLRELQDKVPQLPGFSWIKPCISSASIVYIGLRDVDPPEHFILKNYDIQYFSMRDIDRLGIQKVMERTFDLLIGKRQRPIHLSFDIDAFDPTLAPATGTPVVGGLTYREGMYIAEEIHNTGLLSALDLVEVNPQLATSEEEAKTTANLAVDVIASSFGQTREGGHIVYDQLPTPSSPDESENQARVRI

[6] = target: T3, Proteasome subunit beta (Trypanosoma cruzi) (UniProt O96673); test: Trypanosoma cruzi proteasome chymotrypsin-like activity (TcProtChymo) assay.; note: in the data most compounds retested in dose-response had high values; format: functional; conditions: 9.37 µM
T3 sequence (whole entry): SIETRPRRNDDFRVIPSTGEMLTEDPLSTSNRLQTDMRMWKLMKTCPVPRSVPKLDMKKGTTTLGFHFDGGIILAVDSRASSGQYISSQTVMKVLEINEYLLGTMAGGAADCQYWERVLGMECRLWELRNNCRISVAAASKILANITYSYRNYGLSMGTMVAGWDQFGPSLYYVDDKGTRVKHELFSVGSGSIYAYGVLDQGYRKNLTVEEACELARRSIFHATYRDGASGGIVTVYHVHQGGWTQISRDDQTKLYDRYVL

Homo sapiens = species on record: Homo sapiens; test: To identify inhibition of the IFN signalling (Jak-Stat) pathway via expression of an eGFP reporter gene under the control of an IFN-stimulated response element (ISRE) containing MxA promoter.; format: functional; conditions: 30 µM
[7] = target: T4, Tyrosyl-tRNA synthetase, putative (Trypanosoma cruzi (strain CL Brener)) (UniProt Q4DSP6); test: Trypanosoma cruzi tyrosyl tRNA synthetase (TcYRS) _High Tyrosine SOP; format: functional; conditions: 30 µM; note: in the data most compounds retested in dose-response had high values
T4 sequence (whole entry): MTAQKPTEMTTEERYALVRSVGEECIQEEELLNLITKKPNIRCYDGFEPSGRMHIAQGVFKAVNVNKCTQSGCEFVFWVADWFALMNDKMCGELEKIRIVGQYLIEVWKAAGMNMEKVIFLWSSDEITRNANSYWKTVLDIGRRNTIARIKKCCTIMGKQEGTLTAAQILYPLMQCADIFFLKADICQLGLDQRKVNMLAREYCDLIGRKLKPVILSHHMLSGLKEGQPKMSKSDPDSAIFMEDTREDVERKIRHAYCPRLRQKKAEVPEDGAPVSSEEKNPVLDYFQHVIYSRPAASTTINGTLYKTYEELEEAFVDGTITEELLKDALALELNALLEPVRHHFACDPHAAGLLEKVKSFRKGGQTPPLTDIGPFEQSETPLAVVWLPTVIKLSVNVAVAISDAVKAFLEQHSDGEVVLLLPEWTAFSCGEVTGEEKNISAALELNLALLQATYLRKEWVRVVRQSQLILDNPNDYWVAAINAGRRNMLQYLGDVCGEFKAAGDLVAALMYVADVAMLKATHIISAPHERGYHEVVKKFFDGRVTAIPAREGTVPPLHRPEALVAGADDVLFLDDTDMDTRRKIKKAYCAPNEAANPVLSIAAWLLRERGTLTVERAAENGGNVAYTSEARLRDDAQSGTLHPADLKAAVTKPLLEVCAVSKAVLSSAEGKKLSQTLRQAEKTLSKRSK

[8] = target: T4, Tyrosyl-tRNA synthetase, putative (Trypanosoma cruzi (strain CL Brener)); test: Trypanosoma cruzi tyrosyl tRNA synthetase (TcYRS) SOP; format: functional; conditions: 30 µM
[9] = target: Chromo domain-containing protein 1 (Saccharomyces cerevisiae (strain ATCC 204508 / S288c) (Baker's yeast)) (UniProt P32657); test: ScCHD-1 Enzyme Inhibition Assay; format: functional; conditions: 30 µM; note: in the data most compounds retested in dose-response had high values
Sequence of Chromo domain-containing protein 1 (Saccharomyces cerevisiae (strain ATCC 204508 / S288c) (Baker's yeast)) (P32657 whole entry, the tested form may be a part): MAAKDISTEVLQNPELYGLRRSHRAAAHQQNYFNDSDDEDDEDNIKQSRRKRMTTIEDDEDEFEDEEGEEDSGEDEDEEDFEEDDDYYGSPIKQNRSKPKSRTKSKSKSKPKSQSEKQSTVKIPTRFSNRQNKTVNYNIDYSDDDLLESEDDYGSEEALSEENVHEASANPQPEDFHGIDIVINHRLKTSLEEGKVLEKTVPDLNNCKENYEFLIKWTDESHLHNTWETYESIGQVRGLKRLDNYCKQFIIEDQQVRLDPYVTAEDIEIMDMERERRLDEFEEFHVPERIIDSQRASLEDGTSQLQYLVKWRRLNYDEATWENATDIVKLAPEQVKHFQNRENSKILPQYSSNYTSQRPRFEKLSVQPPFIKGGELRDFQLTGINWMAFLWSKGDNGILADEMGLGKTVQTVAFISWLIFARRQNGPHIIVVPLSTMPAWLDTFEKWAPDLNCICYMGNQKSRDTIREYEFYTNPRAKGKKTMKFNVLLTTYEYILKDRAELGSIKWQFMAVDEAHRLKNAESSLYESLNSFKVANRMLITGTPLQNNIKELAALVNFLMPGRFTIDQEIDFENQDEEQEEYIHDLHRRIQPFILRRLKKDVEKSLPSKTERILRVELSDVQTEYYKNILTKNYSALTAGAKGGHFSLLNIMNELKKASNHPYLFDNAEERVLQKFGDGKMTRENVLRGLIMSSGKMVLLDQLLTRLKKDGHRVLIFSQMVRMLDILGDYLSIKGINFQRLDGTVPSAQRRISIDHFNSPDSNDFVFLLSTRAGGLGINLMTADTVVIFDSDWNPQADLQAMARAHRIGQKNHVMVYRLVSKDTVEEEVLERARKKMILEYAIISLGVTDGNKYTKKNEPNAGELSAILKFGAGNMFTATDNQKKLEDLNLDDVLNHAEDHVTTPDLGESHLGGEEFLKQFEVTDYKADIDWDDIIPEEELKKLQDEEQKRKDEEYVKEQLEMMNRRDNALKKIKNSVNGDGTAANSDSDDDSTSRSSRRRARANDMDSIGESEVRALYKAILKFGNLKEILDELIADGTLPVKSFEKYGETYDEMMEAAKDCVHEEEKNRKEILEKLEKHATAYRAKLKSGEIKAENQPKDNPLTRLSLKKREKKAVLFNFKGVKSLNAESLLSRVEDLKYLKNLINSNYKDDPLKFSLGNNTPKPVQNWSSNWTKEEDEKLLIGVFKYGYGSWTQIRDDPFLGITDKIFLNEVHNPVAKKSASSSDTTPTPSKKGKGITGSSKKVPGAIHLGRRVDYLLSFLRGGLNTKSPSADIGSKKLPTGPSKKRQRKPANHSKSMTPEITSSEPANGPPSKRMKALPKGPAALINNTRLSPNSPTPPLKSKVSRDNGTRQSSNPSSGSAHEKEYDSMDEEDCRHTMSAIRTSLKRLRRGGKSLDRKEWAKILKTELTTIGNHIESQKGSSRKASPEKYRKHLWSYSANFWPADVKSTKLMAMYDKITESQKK

SMILES	Percent Effect [1] [%]	Percent Effect [2] [%]	Percent Effect [3] [%]	Percent Effect [4] [%]	Percent Effect (Trypanosoma cruzi) [%]	Percent Effect [5] [%]	Percent Effect [6] [%]	Percent Effect (Homo sapiens) [%]	Percent Effect [7] [%]	Percent Effect [8] [%]	Percent Effect [9] [%]
O=C(NCc1ccco1)[C@H]1C[C@@H]2CCN(c3ccncn3)C[C@@H]2O1	-3.35	10.7	1.73	2.91	6.56	-56.5	16.9	-18.7	6.25	17.5	-5.87
N#Cc1ccccc1OCCN1CCC(N2CCNC2=O)CC1	-1.9	5.41	-4.78	2.6	0.65	-1.29	6.28	8.35	6.93	13.4	-0.203
CC(NC(=O)CCCOc1ccccc1)c1nnc2n1CCCCC2 (configuration not stated)	-4.14	13.5	-5.88	-2.77	0.0943	-5.21	11.3	16.3	5.42	13.6	-4.16
Cc1nc(O)c2nnn(C[C@H]3CCCN3C(=O)c3cccc(F)c3)c2n1	-3.34	-1.35	8.18	1.91	-3.36	-3.48	-0.936	9.46	2.15	1.3	7.79
CN1CCCC(Cc2cncc(C(=O)NCC3CC3)c2)C1 (configuration not stated)	-4.88	1.35	8.98	0.654	0.79	-2.09	4.68	7.04	5.38	11.7	-7.98
c1ccc(-c2cnc(CNCC3CCCN3c3cccnn3)o2)cc1 (configuration not stated)	-1.23	-5.2	3.3	-5.27	1.86	3.16	15.8	0.932	16.2	21.2	-20.7
Cc1cccnc1NC(=O)CSc1ccc2c(c1)OCCO2	-3.38	-4.17	-2.48	-6.94	-2.04	-1.77	8.42	7.78	0	-2.56	-2.02
Cc1c[nH]c(CN(C)C(=O)c2cccc(CCC(C)(C)O)c2)n1	-4.48	8	-4.37	15.8	5.16	20.3	18	-2.28	3.83	16.1	-3.88
O=C(NCCC1CCCO1)c1ccccc1N1CCOCC1 (configuration not stated)	-4.55	2.74	-1.11	12.4	4.56	-5.99	10.7	8.12	10.4	18.5	-2.02
CCOc1ccnc(N2CCN(C(=O)C(C)(C)C#N)CC2)n1	-5.28	15.8	-6.59	-2.59	-4.39	1.8	4.99	6.24	1.48	6.17	-2.03
Cc1n[nH]c(C2CN(CC(=O)NCCc3ccsc3)CCO2)n1 (configuration not stated)	-1.63	5.48	-9.76	0.305	-3.13	-0.455	20.2	8.08	4.3	15	-13.8
O=C(NCc1ccoc1)NC1CCCN(c2ncccn2)C1 (configuration not stated)	-3.31	7.89	6.88	0.569	4.97	-8.28	15.8	20.9	3.19	13	-3.64
COC(=O)c1cccn1C1CCN(C(=O)c2cc(C)ccc2O)CC1	-8.92	18.2	3.73	-0.853	-7.12	0.712	6.25	38.3	2.91	9.76	-5.74
CCn1nccc1CNC(=O)C1CCCC1	0.221	10.4	2.62	4.33	-7.38	1.38	9.65	-1.06	5.38	16.1	-0.569
O=C(C[C@@H]1COC[C@H]2CN(Cc3ccncc3)C[C@@H]12)N1CCOCC1	-1.31	12	-1.49	2.73	-6.88	-17.4	10.5	-2.62	0	2.56	-5.74
Cc1cc(C(=O)N2CCC(c3nccn3CCCN(C)C)CC2)no1	1.38	11	-2.51	3.99	2.74	10.9	20.8	21.1	6.45	17.5	-13.1
Cc1ccsc1CN(C)C(=O)Cn1nc(-c2ccc(F)cc2)oc1=O	-0.652	13.2	1.09	-2.29	3.8	-3.55	22.5	10.2	-8.51	0	-6.06
CC(C)Cc1nc(OCC(=O)O)c(C#N)c2c1CCC2	1.44	9.33	-5.52	-3.77	1.57	-2.29	9.24	3.54	-1.06	2.56	-8.05
Cc1nc(N2CCN(C(=O)C3CC3)CC2)c2c(n1)c(C)nn2C	-1.08	6.67	0.162	0.614	3.73	-4.75	10.2	18.7	6.35	12.8	-11.8
CN(CCn1nc2ccccn2c1=O)CC(=O)NC1CC1	0.259	-2.63	7.37	-0.458	-2.63	15.4	10.4	-11.8	2.13	0	-5.38
NC(=O)C1CCCN(Cc2c(-c3ccco3)[nH]c3ncccc23)C1 (configuration not stated)	-1.81	12.2	-2.48	1.48	-3.16	1.16	9.83	23.8	7.53	14.3	-8.85
COCC(=O)N(C)Cc1ccc(Cl)c(Cl)c1	-4.08	-2.63	8.5	7.96	-3.21	-5.92	21.2	10.7	0	2.6	-8.73
